Reference: PubChem BioAssay (EPA / NIEHS)
Inconclusive results are not listed. Calls of active or inactive are those of the source. Rule for the calls: active = hit-call score of the fitted dose curve at least 0.9, where 1 is the maximum; inconclusive = response in the unintended direction; inactive = score below 0.9.

How the values were obtained:
[1] = biological target: Estrogen receptor (Homo sapiens) (UniProt P03372); assay: OT_ER_ERaERa_0480: Odyssey Thera (OT) 8-hour HEK293T Protein-Complementation Assay for Estrogen Receptor-alpha/-alpha Homodimer (AID 2283351);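 note: rise in fluorescence from reassembled reporter fragments on ERα LBD homodimer in nucleus or whole cell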
Chain of Estrogen receptor (Homo sapiens) (P03372 whole entry, looked up, the tested form may be a part): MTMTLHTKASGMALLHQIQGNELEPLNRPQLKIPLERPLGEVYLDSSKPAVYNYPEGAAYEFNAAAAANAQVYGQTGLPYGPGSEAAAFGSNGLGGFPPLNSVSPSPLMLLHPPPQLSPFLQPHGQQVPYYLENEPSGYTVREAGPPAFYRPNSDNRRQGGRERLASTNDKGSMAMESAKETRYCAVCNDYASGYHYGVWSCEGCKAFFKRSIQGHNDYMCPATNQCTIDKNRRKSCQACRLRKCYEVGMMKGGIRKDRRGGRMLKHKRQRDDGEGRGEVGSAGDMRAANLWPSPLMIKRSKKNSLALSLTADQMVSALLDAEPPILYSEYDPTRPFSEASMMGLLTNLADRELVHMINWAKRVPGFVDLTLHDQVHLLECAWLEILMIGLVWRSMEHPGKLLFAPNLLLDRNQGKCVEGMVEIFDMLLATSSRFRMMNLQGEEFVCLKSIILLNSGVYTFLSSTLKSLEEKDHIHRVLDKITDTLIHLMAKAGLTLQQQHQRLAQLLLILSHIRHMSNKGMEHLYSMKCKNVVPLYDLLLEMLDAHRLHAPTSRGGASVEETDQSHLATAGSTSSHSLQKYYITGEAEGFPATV
How it was run: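 HEK293T cells stably expressing the human ERα ligand-binding domain (aa 310-547) as a homodimer PCA were dosed with compound for 8 h. Gain of fluorescence intensity versus DMSO vehicle was read by laser scanning cytometry.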

[2] = biological target: T1, Estrogen receptor (Homo sapiens) + Estrogen receptor beta (Homo sapiens) (UniProt P03372+Q92731); assay: OT_ER_ERaERb_0480: Odyssey Thera (OT) 8-hour HEK293T Protein-Complementation Assay for Estrogen Receptor-alpha/-beta Heterodimer (AID 2283352)
T1 sequence (P03372 whole entry, looked up, the tested form may be a part): as above
T1 sequence (Q92731 whole entry, looked up, the tested form may be a part): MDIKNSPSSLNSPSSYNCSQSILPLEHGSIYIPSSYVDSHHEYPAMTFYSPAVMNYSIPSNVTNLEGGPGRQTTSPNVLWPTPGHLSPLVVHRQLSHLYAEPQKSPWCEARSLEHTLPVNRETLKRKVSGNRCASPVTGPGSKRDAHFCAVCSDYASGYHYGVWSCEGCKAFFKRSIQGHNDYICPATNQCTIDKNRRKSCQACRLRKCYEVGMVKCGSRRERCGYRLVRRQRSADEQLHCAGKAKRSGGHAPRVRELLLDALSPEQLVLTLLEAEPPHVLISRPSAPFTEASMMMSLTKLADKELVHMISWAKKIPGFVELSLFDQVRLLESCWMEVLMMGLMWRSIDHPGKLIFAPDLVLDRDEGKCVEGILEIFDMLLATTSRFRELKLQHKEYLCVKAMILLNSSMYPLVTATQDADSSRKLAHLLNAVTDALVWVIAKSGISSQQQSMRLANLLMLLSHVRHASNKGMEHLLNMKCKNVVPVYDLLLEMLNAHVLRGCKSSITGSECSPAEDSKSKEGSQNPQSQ
How it was run: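 HEK293T protein-fragment complementation assay of ER-alpha/ER-beta LBD heterodimerisation, read 8 h after dosing. Mean nuclear/cytoplasmic fluorescence intensity measured by laser scanning cytometry; gain of signal fitted relative to DMSO.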

[3] = biological target: T1, Estrogen receptor (Homo sapiens) + Estrogen receptor beta (Homo sapiens); assay: OT_ER_ERaERb_1440: Odyssey Thera (OT) 24-hour HEK293T Protein-Complementation Assay for Estrogen Receptor-alpha/-beta Homodimer (AID 2283356);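 note: heteromer of ER alpha and ER beta binding domains; hits raise reporter fluorescence and both agonists and antagonists give an increase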
How it was run: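 HEK293T stably expressing a PCA of ER alpha LBD (aa 310-547) and ER beta LBD (aa 263-489). After 24 h compound exposure, mean fluorescence intensity in nucleus (agonists) or nucleus and cytoplasm (antagonists) measured by laser scanning cytometry versus vehicle.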

[4] = biological target: Estrogen receptor beta (Homo sapiens) (UniProt Q92731); assay: OT_ER_ERbERb_0480: Odyssey Thera (OT) 8-hour HEK293T Protein-Complementation Assay for Estrogen Receptor-beta/-beta Homodimer (AID 2283357);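 note: active means signal gain over DMSO baseline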
Chain of Estrogen receptor beta (Homo sapiens) (Q92731 whole entry, looked up, the tested form may be a part): as above
How it was run: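 Readout: increase in mean fluorescence intensity (nucleus for agonists; nucleus plus cytoplasm for antagonists) relative to DMSO, from a reporter-fragment complementation of human ER-beta LBD homodimer in HEK293T cells dosed 8 hours.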

Measured: outcome

CC1=CCC2CC1C2(C)C (centres undefined)
inactive: all assays above
